Data on eleven molecules can be found in PubChem BioAssay (EPA / NIEHS).

The target in experiment [1] is human Peroxisome Proliferator-activated Receptor alpha (PPARa), PPARA (gene 5465) (UniProt Q07869). Description: ATG_PPARa_TRANS: Attagene TRANS-FACTORIAL HepG2 Assay for human Peroxisome Proliferator-activated Receptor alpha (PPARa) (AID 2283001).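 For AC50: potency for gain of reporter signal over DMSO so agonist or activator.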 In short, it runs like this:
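HepG2 cells transiently transfected with multiplexed GAL4-UAS reporters driven by exogenous chimeric NR-Gal4 proteins; reporter mRNA measured after 24 h dosing. Read-out by RT-PCR, 6-FAM labelling, HpaI digestion and capillary electrophoresis; gain of signal versus DMSO.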

In experiment [2] the target is human Peroxisome Proliferator-activated Receptor delta (PPARd), PPARD (gene 5467) (UniProt Q03181). Description: ATG_PPARd_TRANS: Attagene TRANS-FACTORIAL HepG2 Assay for human Peroxisome Proliferator-activated Receptor delta (PPARd) (AID 2283002). In short, it runs like this: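 Read-out: reporter mRNA induction, quantified by fluorescent RT-PCR products resolved by capillary electrophoresis. Human HepG2 liver cells carried transiently transfected Gal4-UAS reporter constructs with chimeric NR-Gal4 fusions. Cells were dosed for 24 h; DMSO served as baseline.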
Chain of human Peroxisome Proliferator-activated Receptor delta (PPARd), PPARD (gene 5467) (Q03181 whole entry, looked up, the tested form may be a part): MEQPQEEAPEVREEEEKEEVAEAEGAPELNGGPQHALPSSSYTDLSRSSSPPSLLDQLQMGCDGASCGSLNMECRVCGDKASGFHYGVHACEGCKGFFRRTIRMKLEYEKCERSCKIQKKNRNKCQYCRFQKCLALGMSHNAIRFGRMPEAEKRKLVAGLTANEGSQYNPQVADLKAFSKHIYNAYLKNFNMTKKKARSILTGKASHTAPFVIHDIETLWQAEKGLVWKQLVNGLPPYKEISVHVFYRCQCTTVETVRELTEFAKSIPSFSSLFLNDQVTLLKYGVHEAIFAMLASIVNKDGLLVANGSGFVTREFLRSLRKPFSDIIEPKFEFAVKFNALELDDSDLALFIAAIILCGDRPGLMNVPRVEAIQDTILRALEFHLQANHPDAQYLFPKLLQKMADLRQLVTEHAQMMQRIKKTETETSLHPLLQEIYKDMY

Read-out in experiment [3]: Intercellular Adhesion Molecule 1 (ICAM1), ICAM1 (gene 3383)
Description: BSK_3C_ICAM1: BioMAP Diversity Plus: 3C Assay for Intercellular Adhesion Molecule 1 (ICAM1) Biomarker Activity (AID 2283003; active = hit-call score of the fitted dose curve at least 0.9, where 1 is the maximum; inactive = score below 0.9). Particulars: primary human endothelial cells (HUVEC); actives raise or lower the signal. A digest of the protocol:
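ICAM-1 levels measured by ELISA after HUVEC cultures in the 3C system had been dosed for 24 h. Gain or loss of signal relative to DMSO was fitted in both directions.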

The nature of experiment [4]: BSK_3C_Proliferation: Cell Proliferation Assessment in the BioMAP Diversity Plus: 3C Assay (AID 2283006; active = hit-call score of the fitted dose curve at least 0.9, where 1 is the maximum; inactive = score below 0.9;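 for AC50: potency may reflect either rise or fall in cell number versus DMSO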). Conditions: primary human endothelial cells (HUVEC). A digest of the protocol:
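Read-out is total protein by SRB absorbance at 560 nm, taken as a proxy for relative cell number. Primary human umbilical vein endothelium cultured below confluence was dosed for 48 h, TCA-fixed and SRB-stained; curves were fitted bidirectionally versus DMSO.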

For experiment [5], the target named is Peroxisome proliferator-activated receptor gamma (Homo sapiens) (UniProt P37231). Description: ATG_PPARg_TRANS: Attagene TRANS-FACTORIAL HepG2 Assay for human Peroxisome Proliferator-activated Receptor-gamma (PPARg) (AID 2283007). In short, it runs like this:
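Liver-derived HepG2 cells expressing an exogenous NR-Gal4 chimera alongside GAL4-UAS reporter genes; 24 h exposure. Fluorescence of reporter RT-PCR products, separated by capillary electrophoresis, gives mRNA induction relative to DMSO.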

In experiment [6] the target is Nuclear receptor subfamily 1 group I member 2 (Homo sapiens) (UniProt O75469). Kind of experiment: ATG_PXR_TRANS: Attagene TRANS-FACTORIAL HepG2 Assay for human Pregnane X Receptor (PXR) (AID 2283008). A digest of the protocol:
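HepG2 cells transiently transfected with GAL4-UAS reporter units and PXR-Gal4 chimera, exposed 24 h. Reporter mRNA quantified by RT-PCR, fluorescent labelling, HpaI digestion and capillary electrophoresis; gain of signal vs DMSO.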

Experiment [7] deals with human RAR-related Orphan Receptor beta (RORb), RORB (gene 6096) (UniProt Q92753). Description: ATG_RORb_TRANS: Attagene TRANS-FACTORIAL HepG2 Assay for human RAR-related Orphan Receptor beta (RORb) (AID 2283010). In short, it runs like this:
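Readout is reporter-gene mRNA induction, detected as fluorescence after RT-PCR and capillary electrophoresis, fitted for gain of signal against DMSO controls. Transiently transfected HepG2 liver cells carrying GAL4-UAS reporter constructs were treated for 24 hours.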

For experiment [8], the target named is Retinoic acid receptor RXR-alpha (Homo sapiens) (UniProt P19793). Kind of experiment: ATG_RXRa_TRANS: Attagene TRANS-FACTORIAL HepG2 Assay for human Retinoid X Receptor alpha (RXRa) (AID 2283012). A digest of the protocol: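 Transient transfection of human HepG2 with multiple GAL4-UAS reporter constructs; 24 h compound exposure; total RNA isolated, reverse-transcribed, PCR-amplified, 6-FAM labelled, HpaI-cut, resolved by capillary electrophoresis. Positive-direction fit versus DMSO.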
Chain of Retinoic acid receptor RXR-alpha (Homo sapiens) (P19793 whole entry, looked up, the tested form may be a part): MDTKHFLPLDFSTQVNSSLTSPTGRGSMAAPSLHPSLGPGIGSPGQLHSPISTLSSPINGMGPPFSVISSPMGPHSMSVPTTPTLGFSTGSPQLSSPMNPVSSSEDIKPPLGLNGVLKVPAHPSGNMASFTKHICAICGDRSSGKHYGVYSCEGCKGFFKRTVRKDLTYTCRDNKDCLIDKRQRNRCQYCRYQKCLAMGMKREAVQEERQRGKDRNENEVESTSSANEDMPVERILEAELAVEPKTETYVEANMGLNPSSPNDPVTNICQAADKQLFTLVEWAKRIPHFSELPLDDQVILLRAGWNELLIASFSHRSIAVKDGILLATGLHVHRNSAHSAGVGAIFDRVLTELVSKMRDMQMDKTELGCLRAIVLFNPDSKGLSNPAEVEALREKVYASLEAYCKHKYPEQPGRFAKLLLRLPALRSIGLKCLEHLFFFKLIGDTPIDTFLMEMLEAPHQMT

Experiment [9] has as its target human Retinoid X Receptor beta (RXRb), RXRB (gene 6257) (UniProt P28702). Description: ATG_RXRb_TRANS: Attagene TRANS-FACTORIAL HepG2 Assay for human Retinoid X Receptor beta (RXRb) (AID 2283013). In short, it runs like this: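 Transfect HepG2 with GAL4-UAS multi-reporter constructs (chimeric NR-Gal4, TRANS format); dose compound 24 h; isolate RNA, RT-PCR, FAM primer extension, HpaI digest; quantify by capillary electrophoresis; positive direction vs DMSO.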

Read-out in experiment [10]: E-selectin (Homo sapiens) (UniProt P16581)
Description: BSK_3C_Eselectin: BioMAP Diversity Plus: 3C Assay for Eselectin Biomarker Activity (AID 2283015; active = hit-call score of the fitted dose curve at least 0.9, where 1 is the maximum; inactive = score below 0.9;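 for outcome: cell surface E-selectin protein quantified by ELISA 24 h after dosing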). Particulars: primary human endothelial cells (HUVEC); actives raise or lower the signal. In short, it runs like this: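 ELISA read-out of E-selectin on endothelial monolayers after 24 h chemical treatment. Human umbilical vein primary cells served as the system, with DMSO defining baseline activity for bidirectional fitting.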

Read-out in experiment [11]: Interleukin-1 alpha (IL1a), IL1A (gene 3552)
Description: BSK_BE3C_IL1a: BioMAP Diversity Plus: BE3C Assay for Interleukin-1 alpha (IL1a) Biomarker Activity (AID 2283016; active = hit-call score of the fitted dose curve at least 0.9, where 1 is the maximum; inactive = score below 0.9). Conditions: primary human bronchial epithelial cells; actives raise or lower the signal. A digest of the protocol:
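BE3C primary human bronchial epithelium; cpd 24 h; IL-1a by ELISA; bidirectional fit vs DMSO; parallel SRB (0.1% SRB, 10% TCA fix, 560 nm) for cytotoxicity.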

Read-out in experiment [12]: Monocyte Chemoattractant Protein-1 (MCP1), CCL2 (gene 6347)
Kind of experiment: BSK_3C_MCP1: BioMAP Diversity Plus: 3C Assay for Monocyte Chemoattractant Protein-1 (MCP1) Biomarker Activity (AID 2283017; active = hit-call score of the fitted dose curve at least 0.9, where 1 is the maximum; inactive = score below 0.9). Conditions: primary human endothelial cells (HUVEC); actives raise or lower the signal. In short, it runs like this: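 ELISA read-out of MCP-1 from human umbilical vein endothelial cell cultures harvested 24 h post-dosing. Gain or loss of signal was fitted relative to DMSO.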

Read-out in experiment [13]: Monocyte Chemoattractant Protein-1 (MCP1), CCL2 (gene 6347)
Kind of experiment: BSK_4H_MCP1: BioMAP Diversity Plus: 4H Assay for Monocyte Chemoattractant Protein-1 (MCP1) Biomarker Activity (AID 2283018; active = hit-call score of the fitted dose curve at least 0.9, where 1 is the maximum; inactive = score below 0.9). Particulars: primary human endothelial cells (HUVEC); actives raise or lower the signal. A digest of the protocol: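 ELISA read-out of MCP-1 from human vascular endothelial primary cells taken at 24 hours after compound exposure. Activity was fitted in both directions relative to DMSO, which served as negative control.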

Read-out in experiment [14]: Human Leukocyte Antigen - DR isotype (HLADR), HLA-DRA (gene 3122)
Description: BSK_3C_HLADR: BioMAP Diversity Plus: 3C Assay for Human Leukocyte Antigen - DR isotype (HLADR) Biomarker Activity (AID 2283019; active = hit-call score of the fitted dose curve at least 0.9, where 1 is the maximum; inactive = score below 0.9). Conditions: primary human endothelial cells (HUVEC); actives raise or lower the signal. A digest of the protocol: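 ELISA readout of surface HLA-DR on human umbilical vein endothelium, taken 24 h after chemical treatment. Gain- and loss-of-signal were both fitted relative to DMSO.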

Read-out in experiment [15]: Interleukin-8 (IL8), CXCL8 (gene 3576)
Description: BSK_3C_IL8: BioMAP Diversity Plus: 3C Assay for Interleukin-8 (IL8) Biomarker Activity (AID 2283020; active = hit-call score of the fitted dose curve at least 0.9, where 1 is the maximum; inactive = score below 0.9). Conditions: primary human endothelial cells (HUVEC); actives raise or lower the signal. In short, it runs like this: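 ELISA read-out of IL-8 from human umbilical vein endothelium, measured 24 h after chemical dosing. Activity is expressed relative to DMSO negative control, with both increases and decreases fitted.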

Experiment [16] has as its target human RAR-related Orphan Receptor gamma (RORg), RORC (gene 6097) (UniProt P51449). Kind of experiment: ATG_RORg_TRANS: Attagene TRANS-FACTORIAL HepG2 Assay for human RAR-related Orphan Receptor gamma (RORg) (AID 2283011). In short, it runs like this:
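First, HepG2 liver cells were transfected with GAL4-UAS-driven reporter constructs and the RORg-Gal4 fusion. Next, they were treated with chemical for 24 h. Finally, reporter mRNA was quantified by RT-PCR and capillary electrophoresis, with upward activity fitted against DMSO.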

The target of experiment [17] is human Thyroid Receptor alpha (THRa1), THRA (gene 7067) (UniProt P10827). Description: ATG_THRa1_TRANS: Attagene TRANS-FACTORIAL HepG2 Assay for human Thyroid Receptor alpha (THRa1) (AID 2283014). A digest of the protocol:
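Reporter transcript induction, read by capillary electrophoresis of 6-FAM-labelled RT-PCR products, reflects activity of a transfected THRa1-Gal4 fusion in HepG2 liver cells. Cells were dosed for 24 h; activity was fitted in the positive direction against DMSO.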

Each structure is given as a SMILES string. Records with an inconclusive call do not appear. The source made the active and inactive calls. Rule for the calls, unless noted: active = hit-call score of the fitted dose curve at least 0.9, where 1 is the maximum; inconclusive = response in the unintended direction; inactive = score below 0.9.

Chain of E-selectin (Homo sapiens) (P16581 whole entry, looked up): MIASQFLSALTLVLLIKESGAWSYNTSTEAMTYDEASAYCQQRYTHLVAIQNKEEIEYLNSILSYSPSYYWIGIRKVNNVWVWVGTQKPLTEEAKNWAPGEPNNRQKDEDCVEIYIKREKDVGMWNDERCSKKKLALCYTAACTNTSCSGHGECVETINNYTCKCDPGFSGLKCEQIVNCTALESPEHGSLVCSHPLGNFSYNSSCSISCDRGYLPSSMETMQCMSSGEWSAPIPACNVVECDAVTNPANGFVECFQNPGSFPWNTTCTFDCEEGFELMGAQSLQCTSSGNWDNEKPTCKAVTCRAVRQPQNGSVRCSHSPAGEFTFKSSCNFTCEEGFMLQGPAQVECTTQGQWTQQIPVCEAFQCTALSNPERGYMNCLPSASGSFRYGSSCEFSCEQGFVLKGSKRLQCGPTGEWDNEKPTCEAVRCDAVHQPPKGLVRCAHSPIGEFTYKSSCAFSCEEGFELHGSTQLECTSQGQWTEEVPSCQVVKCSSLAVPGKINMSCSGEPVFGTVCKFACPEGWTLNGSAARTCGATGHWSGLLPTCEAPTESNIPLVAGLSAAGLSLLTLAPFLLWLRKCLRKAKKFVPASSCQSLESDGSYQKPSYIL
Chain of human RAR-related Orphan Receptor beta (RORb), RORB (gene 6096) (Q92753 whole entry, looked up, the tested form may be a part): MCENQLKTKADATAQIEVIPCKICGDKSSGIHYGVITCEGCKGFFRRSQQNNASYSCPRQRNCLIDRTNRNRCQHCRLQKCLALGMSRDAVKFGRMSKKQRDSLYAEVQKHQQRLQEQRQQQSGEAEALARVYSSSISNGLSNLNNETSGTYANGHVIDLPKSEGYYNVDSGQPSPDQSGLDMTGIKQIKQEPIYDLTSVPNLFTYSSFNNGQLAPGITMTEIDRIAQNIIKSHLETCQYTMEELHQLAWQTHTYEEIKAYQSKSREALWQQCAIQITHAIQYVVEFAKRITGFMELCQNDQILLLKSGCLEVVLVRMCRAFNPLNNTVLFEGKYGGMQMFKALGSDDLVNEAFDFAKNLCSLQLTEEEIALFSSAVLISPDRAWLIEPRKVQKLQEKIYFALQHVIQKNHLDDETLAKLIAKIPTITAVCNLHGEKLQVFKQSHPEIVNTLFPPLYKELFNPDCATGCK
Chain of human Thyroid Receptor alpha (THRa1), THRA (gene 7067) (P10827 whole entry, looked up, the tested form may be a part): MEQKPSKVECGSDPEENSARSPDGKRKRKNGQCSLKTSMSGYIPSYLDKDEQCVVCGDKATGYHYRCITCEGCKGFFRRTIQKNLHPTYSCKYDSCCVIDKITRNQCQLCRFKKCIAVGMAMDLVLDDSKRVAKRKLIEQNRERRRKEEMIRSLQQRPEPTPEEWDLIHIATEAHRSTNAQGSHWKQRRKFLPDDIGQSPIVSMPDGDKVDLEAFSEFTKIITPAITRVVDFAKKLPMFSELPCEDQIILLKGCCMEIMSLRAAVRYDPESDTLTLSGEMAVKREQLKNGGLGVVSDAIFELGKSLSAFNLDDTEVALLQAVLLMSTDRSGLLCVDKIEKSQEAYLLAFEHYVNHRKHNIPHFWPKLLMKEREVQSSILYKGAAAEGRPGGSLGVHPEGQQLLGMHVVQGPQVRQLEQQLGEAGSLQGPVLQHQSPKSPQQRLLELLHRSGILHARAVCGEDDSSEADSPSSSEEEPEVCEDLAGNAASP
Chain of human Retinoid X Receptor beta (RXRb), RXRB (gene 6257) (P28702 whole entry, looked up, the tested form may be a part): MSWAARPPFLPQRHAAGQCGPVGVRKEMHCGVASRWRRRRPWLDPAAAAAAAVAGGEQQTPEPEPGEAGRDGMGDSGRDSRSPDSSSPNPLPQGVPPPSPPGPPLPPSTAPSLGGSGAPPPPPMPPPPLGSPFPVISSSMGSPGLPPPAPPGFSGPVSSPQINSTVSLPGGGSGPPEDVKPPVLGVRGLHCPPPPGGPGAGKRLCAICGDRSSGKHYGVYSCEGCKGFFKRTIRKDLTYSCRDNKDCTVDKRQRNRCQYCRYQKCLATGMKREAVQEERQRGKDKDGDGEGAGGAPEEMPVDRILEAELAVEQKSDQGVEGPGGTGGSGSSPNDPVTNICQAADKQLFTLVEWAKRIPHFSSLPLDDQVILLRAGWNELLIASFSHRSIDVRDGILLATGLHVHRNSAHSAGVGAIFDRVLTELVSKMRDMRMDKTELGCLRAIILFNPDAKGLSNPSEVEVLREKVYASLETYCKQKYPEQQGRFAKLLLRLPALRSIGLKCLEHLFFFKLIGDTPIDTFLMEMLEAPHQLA
Chain of human RAR-related Orphan Receptor gamma (RORg), RORC (gene 6097) (P51449 whole entry, looked up, the tested form may be a part): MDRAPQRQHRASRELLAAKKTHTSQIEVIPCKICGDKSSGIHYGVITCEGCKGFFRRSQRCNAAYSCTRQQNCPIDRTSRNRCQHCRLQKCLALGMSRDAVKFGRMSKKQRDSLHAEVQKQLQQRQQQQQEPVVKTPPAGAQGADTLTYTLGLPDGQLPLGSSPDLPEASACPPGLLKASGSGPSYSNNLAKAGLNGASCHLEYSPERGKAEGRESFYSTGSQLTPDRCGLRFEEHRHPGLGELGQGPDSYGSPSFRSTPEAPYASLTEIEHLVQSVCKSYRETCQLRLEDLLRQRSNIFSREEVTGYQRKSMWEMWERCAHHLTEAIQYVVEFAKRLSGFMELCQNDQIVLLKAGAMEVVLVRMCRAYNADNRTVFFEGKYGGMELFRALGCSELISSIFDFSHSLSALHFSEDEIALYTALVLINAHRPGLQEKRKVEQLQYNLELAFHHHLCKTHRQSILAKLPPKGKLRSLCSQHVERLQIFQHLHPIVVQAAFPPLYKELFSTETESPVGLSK
Chain of Peroxisome proliferator-activated receptor gamma (Homo sapiens) (P37231 whole entry, looked up, the tested form may be a part): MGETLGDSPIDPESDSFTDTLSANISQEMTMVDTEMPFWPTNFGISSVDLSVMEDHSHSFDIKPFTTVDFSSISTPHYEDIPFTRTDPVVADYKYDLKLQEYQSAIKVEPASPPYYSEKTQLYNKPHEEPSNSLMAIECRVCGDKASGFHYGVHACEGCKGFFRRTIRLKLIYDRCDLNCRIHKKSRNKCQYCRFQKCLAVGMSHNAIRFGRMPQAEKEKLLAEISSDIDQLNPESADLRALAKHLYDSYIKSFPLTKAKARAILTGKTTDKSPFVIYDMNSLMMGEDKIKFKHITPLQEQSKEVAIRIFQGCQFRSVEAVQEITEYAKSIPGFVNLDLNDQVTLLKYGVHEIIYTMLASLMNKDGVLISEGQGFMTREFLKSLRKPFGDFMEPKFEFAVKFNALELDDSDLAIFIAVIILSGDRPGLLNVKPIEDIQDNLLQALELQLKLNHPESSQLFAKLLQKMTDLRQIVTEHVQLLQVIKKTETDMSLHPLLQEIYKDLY
Chain of Nuclear receptor subfamily 1 group I member 2 (Homo sapiens) (O75469 whole entry, looked up, the tested form may be a part): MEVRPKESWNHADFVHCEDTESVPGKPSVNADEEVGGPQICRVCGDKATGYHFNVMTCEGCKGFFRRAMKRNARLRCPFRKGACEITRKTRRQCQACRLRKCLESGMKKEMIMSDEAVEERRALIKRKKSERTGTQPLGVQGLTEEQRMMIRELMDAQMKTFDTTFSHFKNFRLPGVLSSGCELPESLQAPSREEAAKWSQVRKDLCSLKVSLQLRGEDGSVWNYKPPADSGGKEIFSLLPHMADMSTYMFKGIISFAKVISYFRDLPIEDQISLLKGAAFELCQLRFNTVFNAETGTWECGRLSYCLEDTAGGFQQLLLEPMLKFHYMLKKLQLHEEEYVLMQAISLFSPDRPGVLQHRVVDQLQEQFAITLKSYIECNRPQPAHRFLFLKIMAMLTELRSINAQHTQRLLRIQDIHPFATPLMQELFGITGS
Chain of human Peroxisome Proliferator-activated Receptor alpha (PPARa), PPARA (gene 5465) (Q07869 whole entry, looked up, the tested form may be a part): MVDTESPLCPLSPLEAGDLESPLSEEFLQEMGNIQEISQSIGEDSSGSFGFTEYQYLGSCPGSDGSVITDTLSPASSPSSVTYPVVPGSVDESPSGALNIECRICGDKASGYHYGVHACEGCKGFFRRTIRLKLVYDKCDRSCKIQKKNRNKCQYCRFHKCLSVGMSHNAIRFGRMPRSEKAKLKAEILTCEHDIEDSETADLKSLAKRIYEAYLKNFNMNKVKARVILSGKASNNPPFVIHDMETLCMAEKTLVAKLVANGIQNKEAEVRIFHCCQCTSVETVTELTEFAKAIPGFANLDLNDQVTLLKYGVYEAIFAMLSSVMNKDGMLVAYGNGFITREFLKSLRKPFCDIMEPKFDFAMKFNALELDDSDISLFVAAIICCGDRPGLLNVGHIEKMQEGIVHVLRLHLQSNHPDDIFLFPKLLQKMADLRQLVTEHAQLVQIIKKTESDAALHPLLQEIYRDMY

For the molecule `C=C(C)C(=O)O[C@H]1C[C@@H]2CC[C@@]1(C)C2(C)C`, the result in experiment [1], in experiment [2], in experiment [5], in experiment [7] and in [8] was inactive. Also, the AC50 is 28.8 µM (active) in experiment [3]; 8.38 µM (active) in [4]; 31.6 µM (active) in experiment [6]; 100 µM (active) in [9]; 15.1 µM (active) in [10]; 20 µM (active) in [11]. The AC50 in experiment [12] is 20 µM (active); in [13], 5.54 µM (active); in [14] it was 9.37 µM (active); in [15], 20 µM (active).

On to `O=C(O)c1cccc([N+](=O)[O-])c1`, for which the molecule was called inactive in [1], in experiment [2], in experiment [5], in experiment [6], in experiment [7] and in experiment [16]. Moreover, the molecule was called inactive in [8] and in experiment [17].

Consider `Nc1cc(Cl)c(O)c(Cl)c1`, for which the outcome in experiment [1], in experiment [2], in experiment [6], in experiment [7], in experiment [16] and in experiment [8] was inactive. In experiment [17], the molecule was called inactive. Moreover, in experiment [5], the AC50 is 30 µM (active).

In the case of `CCCCC(CC)COC(=O)/C=C\C(=O)OCC(CC)CCCC` (configuration not stated), the molecule was called inactive in experiment [1], in [2], in experiment [3], in experiment [4], in [10] and in experiment [11]. Further, the result in [12], in experiment [13], in experiment [14] and in experiment [15] was inactive. Further, the AC50 in experiment [5] is 4.7 µM (active); in experiment [6], 4.17 µM (active).

Turning to `O=C(Nc1ccccc1)c1cc([N+](=O)[O-])ccc1Cl`, the molecule was classed as inactive in [1], in experiment [2], in [7], in experiment [16], in experiment [8] and in experiment [17]. Besides, the concentration at half-maximal activity (AC50) in experiment [5] was 19.8 µM (active); in experiment [6], 3.82 µM (active).

For the molecule `NCCNCCN`, the molecule was classed as inactive in experiment [1], in [2], in experiment [3], in [4], in [5] and in experiment [6]. Moreover, the molecule was classed as inactive in experiment [7], in experiment [16], in experiment [8], in experiment [9], in experiment [10] and in experiment [11]. Also, the result in experiment [12], in [13], in experiment [14] and in experiment [15] was inactive.

As for `O=C(Oc1ccccc1)c1ccc(O)cc1`, the outcome in experiment [1], in experiment [2], in experiment [5], in experiment [6], in [7] and in experiment [8] was inactive. The result in experiment [9] and in experiment [17] was inactive.

In the case of `NC(=O)c1ccccc1Cl`, the molecule was classed as inactive in [1], in experiment [2], in [5], in experiment [7], in experiment [16] and in [8]. In addition, the molecule was classed as inactive in [9].

As for `C=CC(=O)OCC(O)COc1ccccc1` (configuration not stated), the AC50 was 17.3 µM (active) in experiment [1], 3.66 µM (active) in experiment [5] and 61 µM (active) in experiment [6]. The result in experiment [2], in experiment [16], in experiment [9] and in [17] was inactive.

Turning to `OC1C(O)C(O)C(O)C(O)C1O` (configuration not stated), the result in [1], in [2], in [5], in experiment [6], in experiment [16] and in [9] was inactive. The outcome in experiment [17] was inactive.

As for `CCC(=O)/C=C/C1C(C)=CCCC1(C)C` (configuration not stated), the result in experiment [1], in experiment [2] and in experiment [8] was inactive. Besides, the AC50 in experiment [5] is 21.4 µM (active); in [6], 3.77 µM (active); in experiment [9] it was 34.7 µM (active).

In general, AC50 refers to the concentration giving half of the maximal activity seen.
